# Screening results deposited in PubChem BioAssay by National Center for Advancing Translational Sciences (NCATS).
# Most compounds without a hit are left out; they make up all but 11% or so of the library.
# NPR1 antag: antagonists of human natriuretic peptide receptor Npr1. P16066. HEK293 hNpr1 GloSensor cGMP, ANP-stimulated luminescence. Potency, µM (doses to about 46.3 µM), for inactives: at the highest dose activity change, negative = inhibition, most hits filed as inhibitors. actives 1.6% (n = 76,000). AID 1347048; calls by dose curve; further: nearly all actives have a fitted effect of over 60% in size
#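 HEK293 cells stably expressing human Npr1 and cGMP GloSensor pGS-40F, loaded 2 h with 2% GloSensor reagent, given compound 30 min at room temperature. Luminescence read before and 20 min after 0.1 nM hNppA.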
# HEK293 tox: HEK 293 cell cytotoxicity; HEK 293 viability, ATP luminescence (CellTiter-Glo), 48-72 h; Potency, µM (highest dose often 115 µM), for the others: at the top dose activity change, negative = cytotoxicity, actives largely listed as inhibitors; actives 6.6% (n = 94,000); further: nearly all actives have a fitted effect of over 60% in size
#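 Cytotoxicity was scored by loss of ATP-coupled luminescence (CellTiter-Glo) in HEK 293 cells. Compound treatment ran 48 or 72 hr at 37 degree Celsius, 5% CO2, 95% humidity.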
# Luciferase inh: blocks purified firefly luciferase enzyme activity; P08659; purified P. pyralis luciferase, luminescence, biochemical; Potency, µM (titrated, usually from 115 µM), actives largely listed as inhibitors; actives 2.5% (n = 76,000); AID 1347043; further: nearly all actives have a fitted effect of over 65% in size
# Target sequence (P08659 whole entry, looked up): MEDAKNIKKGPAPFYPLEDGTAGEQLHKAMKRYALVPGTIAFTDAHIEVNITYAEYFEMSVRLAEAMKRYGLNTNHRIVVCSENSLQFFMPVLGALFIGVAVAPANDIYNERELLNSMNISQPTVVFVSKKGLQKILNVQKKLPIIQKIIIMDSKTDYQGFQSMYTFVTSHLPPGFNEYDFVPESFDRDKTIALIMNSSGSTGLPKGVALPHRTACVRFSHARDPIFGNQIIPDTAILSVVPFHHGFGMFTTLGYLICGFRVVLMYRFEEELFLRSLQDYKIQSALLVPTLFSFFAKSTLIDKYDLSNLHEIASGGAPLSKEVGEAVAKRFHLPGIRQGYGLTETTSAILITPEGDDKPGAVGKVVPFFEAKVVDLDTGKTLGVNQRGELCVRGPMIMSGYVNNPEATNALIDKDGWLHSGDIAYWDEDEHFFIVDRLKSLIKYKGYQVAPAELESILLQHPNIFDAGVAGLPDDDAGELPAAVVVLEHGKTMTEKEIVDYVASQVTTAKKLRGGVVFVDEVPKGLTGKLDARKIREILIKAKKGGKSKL
#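 Purified P. pyralis luciferase (10nM final) in 50mM Tris acetate pH 7.5, 10mM Mg acetate, 0.01% Tween-20, 0.05% BSA with 10uM D-luciferin and 10uM ATP. Compounds titrated qHTS. Luminescence imaged on CCD.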
# NIH3T3 tox: NIH 3T3 cell cytotoxicity. NIH 3T3 viability, CellTiter-Glo ATP luminescence, 48-72 h. AID 1345082. Potency, µM (titrated, usually from 96.7 µM), without a hit: at the top dose activity change, negative = cytotoxicity, most hits filed as inhibitors. actives 4.3% (n = 94,000); further: nearly all actives have a fitted effect of over 55% in size
#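 Cells were seeded at 400 per well, treated with pin-transferred compound, and kept 48 or 72 hr at 37 °C before CellTiter-Glo addition and luminescence imaging of cellular ATP.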
# An asterisk follows results filed as active; i = inactive; ? = inconclusive; . = no result shown; [ ] = dose if it differs, or a comment. Unless noted, the call rests on the fitted dose curve; in most records, active means well fitted curve in the direction sought with a large enough effect; inconclusive means small, poorly fitted or top-dose-only effect, or another doubt; inactive means no such curve, though single readings can be large; an effect the other way counts as inactive or inconclusive. On the % scale 0 is the no-effect control and ±100 the full control effect; potency means the concentration at half of the fitted maximal effect.
SMILES,NPR1 antag,HEK293 tox,Luciferase inh,NIH3T3 tox
O=C(c1cccc(O)c1)N1CC=C(c2cnc3cnc(-c4ccccc4)cn23)CC1,-20%[70.6 µM],100µM*,i,?
Cc1ccc(Nc2ccnc(N3CCCC(C(=O)NCCCc4ccccc4)C3)n2)cc1 (centres undefined),.,5µM*,.,?
O=C(Nc1nccs1)[C@@H]1C[C@@H](c2cccc(C(F)(F)F)c2)N(CC2CCOCC2)C1,-20%[70.6 µM],?,i,79µM*
COc1ccc(CNC(=O)C2CCCN(c3nccc(Nc4ccc(OC)cc4)n3)C2)cc1 (centres undefined),.,28µM*,.,?
CCN(CC)C(=O)c1csc(-c2cccc(OC(C)C)c2)n1,?,40µM*,i,?
O=C(CCc1nc2ccccc2s1)NCC1Cn2cccc2CN1Cc1ccccc1 (centres undefined),-7%,?,i,?
COc1cccc(N2CCN(c3nc(C(=O)NCc4cccnc4)cs3)CC2)c1,11µM*,32µM*,?,?
CCOC(=O)N1[C@@H](c2ccccc2)[C@@H](C(=O)O)C[C@]12CCCCN(CCOC)C2=O,.,-10%,.,?
Cc1ccc2nc(C3CCN(Cc4ccccc4)CC3)[nH]c(=O)c2c1,3%,-7%,i,3%
O=C(Nc1cccc(F)c1)c1cc(-c2ccc[nH]2)n[nH]1,?,-10%,2.2µM*,-11%
CN(Cc1ccccc1)Cc1cc(C[C@H]2CNCC[C@H]2CC(=O)NC2CCCCC2)no1,-3%,?,i,79µM*
NC(=O)c1cccc(CN2CCC3(CC2)CC(c2ccccc2)=NO3)c1,.,?,.,-29%
CN(C)c1cccc(-c2cnc(Nc3cccnc3)c3c2CCO3)c1,?,63µM*,40µM*,50µM*
CCOc1cccc(CNC(=O)[C@H]2CCC[C@H]2NC(=O)c2cnc(C)cn2)c1,2%,-25%,i,2%
COc1ccc(-c2ccccc2C(=O)N2CCC(NC(=O)c3cccc(Cl)c3)CC2)nn1,.,-8%,.,i
COc1ccc(NC(=O)N2Cc3[nH]cnc3C[C@H]2c2nc(-c3ccc(F)cc3)no2)cc1,-30%[70.6 µM],?,?,50µM*
CC1(c2ccccc2)N(Cc2ccc(O)cc2)C(=O)OC12CCN(Cc1cccnc1)CC2 (centres undefined),-14%,-12%,i,?
CC(=O)N1CC2(CCN(CC3CC3)C2)Cc2ccccc21 (centres undefined),.,-7%[172 µM],.,-9%[138 µM]
CC(C)(C)c1ccnc(N[C@H]2CO[C@H]3[C@@H]2OC[C@@H]3NS(=O)(=O)c2cccs2)n1,10µM*,?,?,79µM*
NC(=O)CC1=C2CCCCC2N(Cc2ccccc2)C1=O (centres undefined),4%,3%,i,i
CC(=O)Nc1ccc(-c2nnc3n2CCN(C(=O)c2cccc(Cl)c2)C3)cc1,.,2%,.,-14%
O=C(C1CC1)N1CCC2(CC1)CCN(CCc1ccccc1)c1ccccc1O2,9%,?,?,-30%
Cc1ccc(C2Cn3nnc(C(=O)N4CCC(C(=O)NC5CCc6ccccc65)CC4)c3CO2)cc1 (centres undefined),-2%,?,?,?
COc1ccccc1-c1cccc(CN2CCC(NC(=O)Cc3ccc(C(F)(F)F)cc3)CC2)c1,.,11µM*,.,11µM*
O=C(NCc1cccc(Cl)c1)c1ccc2nnc(-c3cc(C(F)(F)F)cc(C(F)(F)F)c3)n2c1,.,14µM*,.,?
SMILES,NPR1 antag,HEK293 tox,Luciferase inh,NIH3T3 tox
C[S+](=O)([O-])c1cccc(-c2nnc3ccc(C(=O)NC4CCCC4)cn23)c1,.,1%,.,-10%
CC1(CCCCN2CCOCC2)COc2ccc(C(=O)NCc3ccccc3)cc2N1 (centres undefined),1%[70.6 µM],?,i,-22%[138 µM]
CC(C)c1noc(-c2cn(C3CCCN(C(=O)c4ccc(C(C)(C)C)cc4)C3)nn2)n1 (centres undefined),?,?,i,-19%
COc1ccccc1CNC(=O)[C@@H]1Cc2c[nH]c3cccc(c23)[C@H](CC(C)C)N1,-20%[70.6 µM],35µM*,i,28µM*
COc1cncc(Nc2cnc3ccc(-c4ccc(F)cc4)nn23)c1,-24%[70.6 µM],100µM*,i,79µM*
O=C1CC(c2ccccc2)N(C(=O)CNC(=O)c2[nH]nc3c2COc2ccccc2-3)CCCCCN1 (centres undefined),-14%,32µM*,i,?
C[C@H]1[C@@H]2[C@H]3OC(=O)[C@@H](C)[C@@H]3CC[C@@]2(C)CC[C@@H]1NC(=O)C1CCCCC1,-20%[70.6 µM],100µM*,i,?
Cc1nn(-c2ccccc2)c2c1C(C(C)C)N(C1CCN(C(=O)c3ccncc3)C1)C2=O (centres undefined),.,?,.,-18%
COc1ccccc1-c1cccc(CN2CCC(N[S+](=O)([O-])c3ccc(C)cc3)CC2)c1,.,35µM*,.,?
CC(=O)N1CCCN(c2ccc3nnc(C)n3n2)CC1,.,1%[172 µM],.,-30%[138 µM]
COc1cccc(CNC(=O)c2noc(-c3ccc(C)cc3)n2)c1,-2%,-12%,28µM*,-22%
O=C(c1cccc(F)c1)N1CCN(C(=O)c2nnn3c2COC(c2ccc(F)cc2)C3)CC1 (centres undefined),?,?,i,-18%
COc1ccccc1C(=O)NCc1c[nH]c2ncccc12,4%[70.6 µM],-4%[172 µM],i,-32%[138 µM]
CNC(=O)c1cc(C2CC2)nc2c1c(C1CCN(C(=O)c3ccncc3)CC1)nn2C,.,i,.,5%
O=c1[nH]c(C2CCCN(Cc3ccc(F)cc3)C2)nn1-c1ccc(Cl)cc1 (centres undefined),12%,45µM*,i,35µM*
CC1(C(=O)NCc2cccnc2)CCCc2cnc(NCc3ccccc3)nc21 (centres undefined),6%[70.6 µM],?,i,50µM*
C=CCn1cc2c3c(cccc31)[C@H](CC(C)C)N[C@H](C(=O)NCCN1CCOCC1)C2,-1%[70.6 µM],89µM*,i,?
C[S+](=O)([O-])c1cccc(NC(=O)c2nnn3c2CN(Cc2cccc(Cl)c2)C(=O)CC3)c1,3%,?,i,?
CN1CCN(c2ccc3ncc(Nc4ccccc4-c4ccccc4)n3n2)CC1,?,40µM*,i,25µM*
O=C(c1cccc(F)c1)N1CCC2(CC1)CC(N(Cc1ccc(F)cc1)C1CC1)CCO2 (centres undefined),2%,?,i,?
COc1ccc(CN2CCc3nc(C(=O)NCc4ccncc4)oc3CC2)cc1,?,?,i,?
CCOC(=O)[C@H]1C[C@]2(CCCCN(CCOC)C2=O)N(C(C)=O)[C@H]1c1ccco1,.,32µM*,.,?
COc1cccc(-c2ccc(CN3CCCC(NC(=O)c4ccc(Cl)nc4)C3)cc2)c1 (centres undefined),.,14µM*,.,32µM*
O=C(NCc1ccccc1)N1CC(Oc2ccc(-c3nc(-c4ccccc4)no3)cc2)C1,?,?,2.5µM*,-2%
Cc1noc2c(NC3CCN(C)CC3)cc(-c3ccc(F)cc3)nc12,1%[70.6 µM],63µM*,i,10µM*
